Activity calls are given as the source filed them.

For 15 molecules, z-score results are on record in PubChem BioAssay.

Assay [1] in a line: compound effects on lung adenocarcinoma cell viability – A549, calcein-AM fluorescence, 48 h, basal, profiling panel (AID 1162). Conditions: higher = more signal.
A short description of assay [2]: compound effects on differentiated 3T3-L1 adipocyte viability – cell-based, 3T3-L1 adipocytes, calcein-AM fluorescence, 48 h, basal, profiling panel (AID 1163). Conditions: 3T3-L1 adipocytes viability, higher = more signal.
Assay [3] can be described thus: compound effects on hepatocellular carcinoma cell viability – HepG2, calcein-AM fluorescence, 48 h, basal, profiling panel (AID 1164). Conditions: higher = more signal.
A short description of assay [4]: compound effects on multiple myeloma cell viability – MM1S, calcein-AM fluorescence, 48 h, basal, profiling panel (AID 1165).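 Note: viability of MM1S multiple myeloma cells under basal unstimulated conditions.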 The note with it: higher = more signal.
The nature of assay [5]: calcein-AM signal in unstimulated myeloma cells – cell-based, calcein-AM fluorescence, 48 h, PK04 Diversity Set, profiling panel (AID 1166).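 Note: cells grown under basal conditions without added stimulus.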 Conditions: RPMI8226 myeloma viability, higher = more signal.
Assay [6] can be described thus: JC-1 mitochondrial signal, unstimulated HepG2 cells – cell-based, JC-1 fluorescence, 24 h, 100 nL compound, profiling panel (AID 1167). The note with it: HepG2 mitochondrial potential, higher = more signal.
The nature of assay [7]: JC-1 mitochondrial signal, unstimulated adipocytes – cell-based, JC-1 fluorescence, 3T3-L1 adipocytes, 24 h, 100 nL compound, profiling panel (AID 1168). The note with it: JC-1 mitochondrial fluorescence, higher = more signal, called active from +8 up or from −8 down.
A short description of assay [8]: JC-1 mitochondrial signal, unstimulated myeloma cells – cell-based, JC-1 fluorescence, RPMI8226, 24 h, 100 nL compound, profiling panel (AID 1169). Conditions: JC-1 mitochondrial potential fluorescence, higher = more signal.
The nature of assay [9]: JC-1 mitochondrial signal, unstimulated MM1S myeloma – cell-based, JC-1 fluorescence, 24 h, 100 nL compound, profiling panel (AID 1170). Conditions: MM1S mitochondrial potential, higher = more signal.
Assay [10] in a line: resazurin metabolic signal in A549 cells – cell-based, resazurin fluorescence, 24 h, PK04 Diversity Set, profiling panel (AID 1171). Conditions: A549 viability, higher = more signal, called active from +8 up or from −8 down.
Note: test concentration not given here.

As for `CC(C)C(=C=CC[C@H](O)c1cccc(OCCO)c1)C[C@H](O)c1ccccn1`, the z-score in assay [1] is 1.65; in assay [2], -0.0875; in assay [3], 0.731; in assay [4] it was 0.301; in assay [5], 0.942; in assay [6], 0.807. In addition, the z-score was 0.259 (inactive) in assay [7], 0.509 in assay [8], -0.803 in assay [9] and 1.26 (inactive) in [10].

`C=CCOC(=O)[C@H]1[C@@H]2C(=O)O[C@@H](c3ccccc3)[C@@H](c3ccccc3)N2[C@@H](c2ccc(OCCOC(=O)[C@H]3C[C@H]4C(=O)NCC(=O)N4[C@H]3c3cccc(OCCO)c3)cc2)[C@]12C(=O)Nc1ccc(I)cc12`: the z-score is 0.0164 in assay [1]; 0.656 in assay [2]; 0.902 in assay [3]; -0.223 in [4]; 0.491 in assay [5]; -0.777 in assay [6]. Moreover, the z-score in assay [7] is -0.00167 (inactive); in assay [8], -0.554; in [9] it was -1.28; in assay [10], 0.592 (inactive).

Turning to `C=CC[C@H](O)c1ccc(O)c(F)c1`, the z-score in assay [1] is -0.402; in assay [2] it was 0.329; in assay [3], -0.821; in [4], -0.229; in [5], -0.426; in assay [6] it was -0.737. In addition, the z-score in [7] was 0.083 (inactive); in assay [8] it was -0.153; in [9], 0.384; in [10], -0.396 (inactive).

`COC(=O)[C@]1(Cc2ccccc2CN=[N+]=[N-])N=C(c2ccc(OCCCO)cc2)O[C@@H]1c1ccccc1N=[N+]=[N-]`: the z-score in assay [1] is -3.25; in [2] it was -0.028; in assay [3], -5.51; in assay [4], -3.55; in assay [5], -4; in assay [6] it was 1.52. Moreover, the z-score was -0.387 (inactive) in [7], -1.06 in [8], -2.47 in assay [9] and -2.73 (inactive) in assay [10].

Regarding `COCCOC(=O)N1C(=O)[C@@]2(c3cc(C#CCCO)ccc31)[C@H](C(=O)N1CCN(c3ncccn3)CC1)[C@H]1C(=O)O[C@H](c3ccccc3)[C@H](c3ccccc3)N1[C@@H]2c1ccc(OCCO)cc1`, the z-score in assay [1] is 0.451; in assay [2] it was 0.474; in assay [3] it was -0.442; in [4] it was -1.07; in assay [5], 0.863; in assay [6] it was -1.02. Besides, the z-score in [7] was 0.0633 (inactive); in [8] it was -0.185; in assay [9] it was -1.02; in [10], 0.427 (inactive).

As for `COCCOC(=O)N1C(=O)[C@@]2(c3cc(C#CCC(C(=O)OC)C(=O)OC)ccc31)[C@H](C(N)=O)[C@H]1C(=O)O[C@H](c3ccccc3)[C@H](c3ccccc3)N1[C@@H]2c1ccccc1OCCO`, the z-score is 1.3 in assay [1]; 1.27 in assay [2]; 0.645 in assay [3]; -2.97 in [4]; -3.48 in [5]; 0.142 in assay [6]. Moreover, the z-score was 1.83 (inactive) in assay [7], -0.79 in assay [8], -1.62 in assay [9] and -0.175 (inactive) in [10].

On to `CCCCC=C[C@@H](NC(=O)C(C)(C)C)c1ccccc1`, for which the z-score is -2.66 in assay [1]; -0.688 in [2]; -5.19 in [3]; -3.26 in assay [4]; -4.72 in assay [5]; -4.78 in assay [6]. The z-score in [7] was -0.576 (inactive); in assay [8], -0.895; in assay [9] it was -2.82; in assay [10], -0.938 (inactive).

Regarding `O=C1OC[C@@H](c2ccccc2)n2cc(/C=C/c3ccccc3)cc21`, the z-score in [1] was -0.235; in [2], 1.75; in [3], -0.202; in [4], -0.472; in assay [5], -0.597; in [6] it was -0.564. Moreover, the z-score is 0.156 (inactive) in assay [7], -0.161 in assay [8], -0.735 in assay [9] and 0.229 (inactive) in assay [10].

With `C=C[C@H](OC)[C@@H](O)c1ccc(OC)c(O)c1`, the z-score in assay [1] is -0.107; in assay [2] it was -0.678; in assay [3] it was 1.69; in assay [4] it was -0.166; in assay [5], -0.991; in assay [6] it was 1.26. Further, the z-score was 0.503 (inactive) in [7], 0.5 in assay [8], 0.443 in assay [9] and -0.112 (inactive) in assay [10].

`CC[C@@H]1C=C(C(=O)O)[C@H](c2cccc(Cl)c2)N1S(=O)(=O)c1ccc(C)cc1`: the z-score in assay [1] was -0.0107; in assay [2], -0.762; in assay [3], 0.223; in [4], 0.126; in assay [5], 0.0221; in [6] it was -0.743. Moreover, the z-score in assay [7] is -0.41 (inactive); in assay [8], -0.623; in assay [9], -0.343; in assay [10], -0.628 (inactive).

As for `C=CCNC(=O)[C@H]1[C@@H]2C(=O)O[C@@H](c3ccccc3)[C@@H](c3ccccc3)N2[C@@H](c2ccc(O)cc2)[C@]12C(=O)Nc1ccc(C#CCC(C(=O)OC)C(=O)OC)cc12`, the z-score in assay [1] was 0.33; in assay [2], -0.0589; in assay [3] it was 0.102; in assay [4] it was -2.95; in [5], -4.12; in assay [6] it was -0.922. For the same molecule, the z-score in assay [7] was -0.363 (inactive); in assay [8], -0.891; in [9], 0.111; in [10] it was 0.0955 (inactive).

In the case of `O=C1C2C=CC(C(O)C3CCCCC3)N(Nc3ccccc3F)C2C(=O)N1c1ccccc1` (stereo not given), the z-score is -0.112 in assay [1]; 0.1 in assay [2]; -0.528 in [3]; 0.345 in [4]; -0.925 in assay [5]; -0.804 in assay [6]. For the same molecule, the z-score is -0.865 (inactive) in assay [7], -0.224 in assay [8], -0.433 in assay [9] and -0.852 (inactive) in assay [10].

Turning to `CC(C)[Si](C#Cc1ccccc1)(O[C@H](c1ccccc1)c1cn(Cc2ccccc2)nn1)C(C)C`, the z-score was -1.6 in assay [1]; -0.433 in assay [2]; -2.13 in assay [3]; -1.8 in assay [4]; -2.46 in [5]; -1.19 in assay [6]. In addition, the z-score in assay [7] was 0.24 (inactive); in assay [8], -0.425; in [9] it was -0.0328; in assay [10] it was -0.486 (inactive).

As for `C=CCNC(=O)[C@H]1[C@@H]2C(=O)O[C@@H](c3ccccc3)[C@@H](c3ccccc3)N2[C@@H](c2ccc(OCCO)cc2)[C@]12C(=O)N(C(=O)OCCOC)c1ccc(C#CCC(C(=O)OC)C(=O)OC)cc12`, the z-score in assay [1] was 1.32; in assay [2] it was 0.0681; in [3] it was 0.811; in [4] it was 0.495; in assay [5], -0.749; in [6] it was -0.517. Further, the z-score in assay [7] is 0.566 (inactive); in [8], -0.82; in assay [9] it was -1.58; in assay [10], -0.0048 (inactive).

As for `CCCCN1CC=CC23O[C@@H]4/C=C\CCCOC(=O)C4[C@H]2C(=O)N(CCCCCCO)[C@@H]3C1=O` (stereo not given in full), the z-score in [1] is -0.0075; in assay [2], 1.61; in [3] it was 0.331; in [4], 1.42; in assay [5] it was 0.88; in assay [6] it was 0.608. The z-score in [7] is 1.38 (inactive); in assay [8], 0.16; in [9], -1.05; in assay [10], 0.851 (inactive).
